# Results reported in PubChem BioAssay (NCATS).
# Where “and” joins values, the source holds several entries; their conditions need not be identical. Identical values can stand only once. Results filed as inconclusive are left out. A call without a number means that no potency is given here. More than one record can exist for a structure, and the calls need not agree. Calls of active or inactive are those of the source. Calls come from the whole dose curve.
# What was measured:
# [1] = Primary qHTS for inhibitors of MERS-S pseudo-typed particle cell entry (AID 1479149); note: nearly all actives have a fitted effect of over 60% in size
# [2] = Primary qHTS for Vero E6 cytotoxicity: counterscreen for inhibitors of SARS-S pseudo-typed particle cell entry (AID 1479150)
# [3] = Confirmatory qHTS for activators (rescue) of SARS-CoV-2 Cytopathic Effect (CPE) (AID 1508606); note: nearly all actives have a fitted effect of over 70% in size
# [4] = Confirmatory qHTS to identify inhibitors of SARS-CoV-2 cell entry (AID 1645844); note: nearly all actives have a fitted effect of over 45% in size
# Summary of the method: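 Luminescence entry read-out after 48 h: spike-pseudotyped MLV particles (Wuhan-Hu-1, 19-aa C-terminal truncation) added to compound-pretreated (1 h) HEK293-ACE2 cells; Data were normalised to bald PP and spike PP wells.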
# [5] = Cytotoxicity counterscreen for inhibitors of SARS-CoV-2 cell entry (AID 1645845); note: nearly all actives have a fitted effect of over 50% in size
# Summary of the method: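 ATP-content luminescence (ATPLite 1step, 15 min RT) read after 48 h compound exposure of Expi293F cells stably expressing human ACE2; normalized to cells-only wells and media-only wells.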
# [6] = Primary qHTS to identify inhibitors of SARS-CoV-2 cell entry (AID 1645846); conditions: activity change, negative = inhibition: at 57.1 µM (top of the series) unless noted; note: nearly all actives have a fitted effect of over 45% in size
# Summary of the method: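 Entry measured by luciferase signal 48 h after adding SARS-CoV-2-S pseudotyped MLV particles to HEK293-ACE2 cells preincubated 1 h with compounds. Normalisation: bald particles and spike particles.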
# [7] = Primary qHTS for Huh7 cytotoxicity: counterscreen for inhibitors of MERS-S pseudotyped particle cell entry (AID 1479147)
# [8] = Confirmatory qHTS for VERO E6 Cytotoxicity Assay: Counterscreen for SARS-CoV-2 CPE Assay (AID 1508605); note: nearly all actives have a fitted effect of over 60% in size
# Potency is the fitted concentration of half-maximal effect.
compound,measurement,setting,value
CC(=O)Oc1ccccc1C(=O)Nc1ncc([N+](=O)[O-])s1,Potency,[1],5.62 µM (active)
same,Potency,[2],28.2 µM (active)
same,Potency,[3],5.01 µM (active)
same,Potency,[4],3.83 µM (active)
same,Potency,[5],inactive
same,Potency,[6],5.62 µM (active) and inactive
O=c1c(O)c(-c2ccc(O)c(O)c2)oc2cc(O)cc(O)c12,Potency,[7],inactive
same,Potency,[2],inactive
same,Potency,[5],inactive
same,Potency,[6],inactive
same,"activity change, negative = inhibition",[6],-12.3%
O[C@@H](c1cc(C(F)(F)F)nc2c(C(F)(F)F)cccc12)[C@H]1CCCCN1,Potency,[1],inactive
COc1ccc2nc(S(=O)Cc3ncc(C)c(OC)c3C)[nH]c2c1 (centres undefined),Potency,[7],inactive
same,Potency,[2],inactive
same,Potency,[5],inactive
same,"activity change, negative = inhibition",[6],-4.15%
CC1(C)NC(=O)N(c2ccc([N+](=O)[O-])c(C(F)(F)F)c2)C1=O,Potency,[7],inactive
same,Potency,[5],inactive
same,"activity change, negative = inhibition",[6],-23.9%
Cn1c(=O)c2c(ncn2CC(O)CO)n(C)c1=O (centres undefined),Potency,[7],inactive
same,Potency,[2],inactive
same,Potency,[5],inactive
same,Potency,[6],inactive
same,"activity change, negative = inhibition",[6],4.29%
CCCC(CCC)C(=O)O,Potency,[7],inactive
same,Potency,[2],inactive
same,Potency,[6],inactive
same,"activity change, negative = inhibition",[6],-12.6%
C#Cc1cccc(Nc2ncnc3cc(OCCOC)c(OCCOC)cc23)c1,Potency,[7],inactive
same,Potency,[2],inactive
same,Potency,[5],inactive
Cc1nc(Nc2ncc(C(=O)Nc3c(C)cccc3Cl)s2)cc(N2CCN(CCO)CC2)n1,Potency,[7],inactive
same,Potency,[5],inactive
Nc1[nH]c(=O)ncc1F,Potency,[7],inactive
same,Potency,[2],inactive
same,Potency,[5],inactive
same,"activity change, negative = inhibition",[6],-21.9% and -13.2%
CN1C(=O)CC(C)(c2ccccc2)C1=O (centres undefined),Potency,[7],inactive
same,Potency,[2],inactive
same,Potency,[5],inactive
same,"activity change, negative = inhibition",[6],-13.4%
Cn1cnc([N+](=O)[O-])c1Sc1ncnc2nc[nH]c12,Potency,[7],inactive
same,Potency,[2],inactive
same,Potency,[6],inactive
same,"activity change, negative = inhibition",[6],-53.9%
NC(=O)N/N=C/c1ccc([N+](=O)[O-])o1,Potency,[1],inactive
same,Potency,[2],inactive
O=C1c2c(O)ccc(O)c2C(=O)c2c(NCCNCCO)ccc(NCCNCCO)c21,Potency,[7],25.1 µM (active)
same,"activity change, negative = inhibition",[6],-94.5% and -97.6%
Nc1nc(=S)c2[nH]cnc2[nH]1,Potency,[1],inactive
same,Potency,[5],7.94 µM (active)
same,Potency,[6],14.1 µM (active)
Nc1nc(N)c2nc(-c3ccccc3)c(N)nc2n1,Potency,[1],inactive
same,Potency,[2],inactive
same,Potency,[5],inactive
same,Potency,[6],inactive
CCN(CC)C(=S)SSC(=S)N(CC)CC,Potency,[1],inactive
same,Potency,[6],891 nM (active) and 7.94 µM (active)
OCCN1CCN(CCCN2c3ccccc3Sc3ccc(Cl)cc32)CC1,Potency,[2],inactive
same,Potency,[3],inactive
same,Potency,[5],28.2 µM (active)
CC1(CN2CCC(n3c(=O)[nH]c4ccccc43)CC2)OCc2ccccc2-n2cccc21 (centres undefined),Potency,[8],inactive
same,Potency,[5],inactive
same,"activity change, negative = inhibition",[6],-26.7%
CC(C)C[C@H](NC(=O)[C@H](CCc1ccccc1)NC(=O)CN1CCOCC1)C(=O)N[C@@H](Cc1ccccc1)C(=O)N[C@@H](CC(C)C)C(=O)[C@@]1(C)CO1,Potency,[1],inactive
same,"activity change, negative = inhibition",[6],-96% and -97.8%
COc1cc(C(C)=O)ccc1OCCCN1CCC(c2noc3cc(F)ccc23)CC1,Potency,[8],inactive
same,Potency,[3],11.2 µM (active)
COC1=CC(=O)C[C@@H](C)[C@]12Oc1c(Cl)c(OC)cc(OC)c1C2=O,Potency,[1],inactive
same,Potency,[2],inactive
same,Potency,[5],inactive
Cc1ccc(-n2[nH]c(C)c(N=Nc3cccc(-c4cccc(C(=O)O)c4)c3O)c2=O)cc1C,Potency,[2],inactive
same,Potency,[5],inactive
CCc1nn(CCCN2CCN(c3cccc(Cl)c3)CC2)c(=O)n1CCOc1ccccc1,Potency,[2],inactive
CN(C)C(=O)C(CCN1CCC(O)(c2ccc(Cl)cc2)CC1)(c1ccccc1)c1ccccc1,Potency,[2],inactive
same,Potency,[8],inactive
same,Potency,[4],21.5 µM (active)
same,Potency,[5],inactive
CCCCc1oc2ccc(NS(C)(=O)=O)cc2c1C(=O)c1ccc(OCCCN(CCCC)CCCC)cc1,Potency,[1],17.8 µM (active)
same,Potency,[6],11.2 µM (active)
CN1CCN(CCCN2c3ccccc3Sc3ccc(Cl)cc32)CC1,Potency,[2],inactive
same,Potency,[8],20 µM (active)
same,Potency,[5],inactive
O=C(CCCN1CCC(O)(c2ccc(Cl)cc2)CC1)c1ccc(F)cc1,Potency,[2],inactive
same,Potency,[5],inactive
CCC(C)n1ncn(-c2ccc(N3CCN(c4ccc(OC[C@H]5CO[C@](Cn6cncn6)(c6ccc(Cl)cc6Cl)O5)cc4)CC3)cc2)c1=O (some centres undefined),Potency,[1],2.51 µM (active)
same,Potency,[2],inactive
same,Potency,[5],inactive
same,"activity change, negative = inhibition",[6],-4.73% [at 27.1 µM]
O=C(O)c1ccc(-n2nc(-c3ccccc3O)nc2-c2ccccc2O)cc1,Potency,[2],inactive
same,Potency,[4],30.4 µM (active)
CN1CCc2cccc3c2[C@H]1Cc1ccc(O)c(O)c1-3,Potency,[1],inactive
same,Potency,[2],inactive
same,Potency,[5],inactive
